Laboratory results published in PubChem BioAssay (EPA / NIEHS).
Where “and” joins values, the source holds several entries; their conditions need not be identical. Equal values may be shown once. Inconclusive results are not listed. Where a structure was tested more than once in an assay, its records may differ in their call. Calls of active or inactive are those of the source. The calls were made as follows, unless noted: active = hit-call score of the fitted dose curve at least 0.9, where 1 is the maximum; inactive = score below 0.9.

Legend:
[1] = ATG_TAL_CIS: Attagene CIS-FACTORIAL HepG2 Assay for human TAL Basal Promoter (AID 2282966); settings: HepG2 Attagene cis-factorial TAL promoter reporter; actives raise or lower the signal;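 also: background control endpoint measuring basal TAL promoter reporter mRNA not a specific factor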
Summary of the method: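 HepG2, transient MRTU transfection, 24 h compound exposure; RNA → oligo(dT) RT → PCR → 6-FAM primer extension → HpaI digest → CE fluorescence. Bidirectional curve fit vs DMSO. Background-control readout.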

[2] = ATG_TGFb_CIS: Attagene CIS-FACTORIAL HepG2 Assay for human Transforming Growth Factor (TGF) (AID 2282967); settings: HepG2 Attagene CIS TGFb reporter, mRNA transcription; actives raise or lower the signal
Summary of the method: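 HepG2 cells transiently transfected with cis-promoter-driven multiple reporter units measure endogenous TF activity; reporter mRNA quantified at 24 h by RT-PCR, FAM labeling, HpaI digestion and capillary electrophoresis. Bidirectional fit vs DMSO.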

[3] = ATG_VDRE_CIS: Attagene CIS-FACTORIAL HepG2 Assay for human Vitamin D Receptor Element (VDRE) (AID 2282968); settings: HepG2 VDRE cis-reporter transcription, actives raise or lower the signal
Summary of the method: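 Transient MRTU transfection of HepG2, 24 h compound exposure. Readout: reporter transcripts via RT-PCR and capillary electrophoresis, fluorescence. Bidirectional fit vs DMSO.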

[4] = molecular target: Nuclear receptor subfamily 1 group I member 3 (Homo sapiens) (UniProt Q14994); assay: ATG_CAR_TRANS: Attagene TRANS-FACTORIAL HepG2 Assay for human Constitutive Androstane Receptor (CAR) (AID 2282969; active = hit-call score of the fitted dose curve at least 0.9, where 1 is the maximum;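 also: activators raise reporter mRNA above DMSO so AC50 marks induction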); settings: HepG2 Attagene TRANS-FACTORIAL CAR reporter
Summary of the method: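 Transiently transfected HepG2, multiplex TRANS reporters (CAR-Gal4 chimera driving GAL4-UAS reporter). 24 h dosing. Readout: reporter transcript by RT-PCR + capillary electrophoresis, fluorescence intensity; positive direction vs DMSO.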

[5] = molecular target: Estrogen receptor (Homo sapiens) (UniProt P03372); assay: ATG_ERa_TRANS: Attagene TRANS-FACTORIAL HepG2 Assay for human Estrogen Receptor alpha (ERa) (AID 2282970; active = hit-call score of the fitted dose curve at least 0.9, where 1 is the maximum); settings: HepG2 Attagene TRANS ERa GAL4 reporter, mRNA
Summary of the method: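 Reporter mRNA induction after 24 hours, detected by fluorescent RT-PCR and capillary electrophoresis, gives the read-out. Cells are HepG2 transiently transfected with GAL4-UAS reporter transcription units responding to chimeric NR-Gal4. Activity is taken as gain of signal over DMSO baseline.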

[6] = molecular target: Steroid hormone receptor ERR1 (Homo sapiens) (UniProt P11474); assay: ATG_ERRa_TRANS: Attagene TRANS-FACTORIAL HepG2 Assay for human Estrogen-Related Receptor alpha (ERRa) (AID 2282971; active = hit-call score of the fitted dose curve at least 0.9, where 1 is the maximum); settings: HepG2 Attagene TRANS reporter, ERRa transactivation
Summary of the method: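 Transfected HepG2, 24 h dosing, ERRa-Gal4 chimera driving GAL4-UAS reporter. Readout: reporter mRNA via RT-PCR plus capillary electrophoresis (fluorescence). Positive direction vs DMSO control.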

[7] = ATG_M_19_TRANS: Attagene TRANS-FACTORIAL HepG2 Assay for M19 Transcription Factor (Internal Marker) (AID 2282974; active = hit-call score of the fitted dose curve at least 0.9, where 1 is the maximum); settings: HepG2 Attagene TRANS-FACTORIAL M19 internal marker reporter
Summary of the method: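 HepG2 transiently transfected with GAL4-UAS multiplex reporter constructs, exposed 24 h; reporter RNA quantified by RT-PCR, 6-FAM labeling, HpaI digestion and capillary electrophoresis; internal background marker fitted upward versus DMSO.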

[8] = ATG_GAL4_TRANS: Attagene TRANS-FACTORIAL HepG2 Assay for GAL4 (Internal Marker) (AID 2282976; active = hit-call score of the fitted dose curve at least 0.9, where 1 is the maximum); settings: HepG2 Attagene TRANS GAL4 internal marker reporter
Summary of the method: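 RT-PCR/capillary electrophoresis readout of reporter mRNA. HepG2, transient MRTU transfection (GAL4-UAS reporters), 24 h compound exposure. Background-control endpoint, positive direction vs DMSO baseline.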

[9] = ATG_TCF_b_cat_CIS: Attagene CIS-FACTORIAL HepG2 Assay for human T-Cell-Factor with beta-catenin (TCF/b-cat) (AID 2282965); settings: HepG2 TCF/beta-catenin cis-reporter transcription, actives raise or lower the signal
Summary of the method: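 Cells of the HepG2 line carry transiently transfected reporter units whose promoters respond to endogenous factors. Twenty-four hours post-dosing, reporter mRNA induction is measured by fluorescent RT-PCR and capillary electrophoresis, with DMSO as baseline.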

[10] = molecular target: X-box-binding protein 1 (Homo sapiens) (UniProt P17861); assay: ATG_Xbp1_CIS: Attagene CIS-FACTORIAL HepG2 Assay for human X-box Binding Protein 1 (XBP1) (AID 2282972); settings: HepG2 XBP1 cis-element reporter, Attagene multiplex; actives raise or lower the signal
Summary of the method: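 Human hepatoma HepG2, cis-element reporter system, 24 h treatment; mRNA quantified by RT-PCR/CE fluorescence; fit relative to DMSO.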

Measured: AC50

Chain of X-box-binding protein 1 (Homo sapiens) (P17861 whole entry, looked up): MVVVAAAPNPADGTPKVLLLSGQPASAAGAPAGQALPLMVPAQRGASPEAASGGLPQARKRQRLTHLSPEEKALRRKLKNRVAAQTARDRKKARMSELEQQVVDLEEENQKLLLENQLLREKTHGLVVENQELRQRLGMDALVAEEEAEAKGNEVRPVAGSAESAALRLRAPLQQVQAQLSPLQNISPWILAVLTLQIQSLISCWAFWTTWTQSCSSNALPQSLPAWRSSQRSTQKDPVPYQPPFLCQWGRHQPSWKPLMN
Chain of Nuclear receptor subfamily 1 group I member 3 (Homo sapiens) (Q14994 whole entry, looked up, the tested form may be a part): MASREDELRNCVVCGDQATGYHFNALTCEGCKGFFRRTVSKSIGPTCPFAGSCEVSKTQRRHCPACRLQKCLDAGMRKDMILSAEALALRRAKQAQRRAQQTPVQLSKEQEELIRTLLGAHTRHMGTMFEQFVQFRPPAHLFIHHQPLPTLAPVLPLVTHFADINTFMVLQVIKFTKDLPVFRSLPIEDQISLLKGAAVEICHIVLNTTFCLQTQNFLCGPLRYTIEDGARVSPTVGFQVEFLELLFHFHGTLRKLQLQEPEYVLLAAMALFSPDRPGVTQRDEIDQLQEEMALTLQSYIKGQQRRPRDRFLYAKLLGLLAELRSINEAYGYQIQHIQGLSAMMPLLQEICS
Chain of Estrogen receptor (Homo sapiens) (P03372 whole entry, looked up, the tested form may be a part): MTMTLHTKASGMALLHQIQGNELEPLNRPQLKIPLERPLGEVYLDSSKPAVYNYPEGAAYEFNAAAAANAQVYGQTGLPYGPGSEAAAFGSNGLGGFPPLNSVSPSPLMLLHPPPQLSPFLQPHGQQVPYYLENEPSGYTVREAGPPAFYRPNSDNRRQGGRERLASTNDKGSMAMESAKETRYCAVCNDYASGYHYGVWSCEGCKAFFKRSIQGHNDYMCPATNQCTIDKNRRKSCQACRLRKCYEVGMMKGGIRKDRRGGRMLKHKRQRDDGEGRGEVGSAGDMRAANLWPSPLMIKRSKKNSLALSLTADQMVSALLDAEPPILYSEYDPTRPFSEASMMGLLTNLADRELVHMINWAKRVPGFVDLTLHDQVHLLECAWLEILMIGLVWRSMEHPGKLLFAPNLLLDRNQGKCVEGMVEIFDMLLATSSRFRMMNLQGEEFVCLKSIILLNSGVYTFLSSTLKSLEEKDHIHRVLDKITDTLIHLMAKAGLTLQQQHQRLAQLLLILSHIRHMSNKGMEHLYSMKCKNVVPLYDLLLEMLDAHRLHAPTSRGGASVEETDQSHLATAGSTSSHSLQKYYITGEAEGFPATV
Chain of Steroid hormone receptor ERR1 (Homo sapiens) (P11474 whole entry, looked up, the tested form may be a part): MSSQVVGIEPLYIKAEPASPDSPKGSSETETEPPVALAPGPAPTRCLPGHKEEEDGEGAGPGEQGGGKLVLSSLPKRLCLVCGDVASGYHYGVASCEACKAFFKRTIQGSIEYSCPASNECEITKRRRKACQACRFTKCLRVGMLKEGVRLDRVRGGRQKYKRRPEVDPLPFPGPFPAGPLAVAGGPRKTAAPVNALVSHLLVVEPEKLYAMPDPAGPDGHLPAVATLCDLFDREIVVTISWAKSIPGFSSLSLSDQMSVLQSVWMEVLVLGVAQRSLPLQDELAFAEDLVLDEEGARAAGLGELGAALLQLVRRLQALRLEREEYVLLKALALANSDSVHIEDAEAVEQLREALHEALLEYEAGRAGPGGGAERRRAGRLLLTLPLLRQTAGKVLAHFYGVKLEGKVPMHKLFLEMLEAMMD

OCCC(F)(F)C(F)(F)C(F)(F)C(F)(F)F
not listed: [9] | [10]
inactive: all other assays above

CCCc1ccccc1
inactive: [9] | [1] | [2] | [3] | [8]

O=C(O)c1ccc2c(c1)nc(C(=O)NC1CCN(C3CC3)CC1)n2Cc1cc(-c2ccc(Cl)s2)on1
inactive: [9] | [1] | [2] | [5] | [10] | [8]

FC(F)C(F)(F)COCC1CO1 (centres undefined)
active: [5] 82 µM and 39.8 µM
not listed: [8] | [9]
inactive: all other assays above

Cc1cccc(O)c1C
active: [5] 38.5 µM and 46 µM
not listed: [9]
inactive: all other assays above

CC(C)CCCCCCOC(=O)C1CCCCC1C(=O)OCCCCCCC(C)C (centres undefined)
inactive: [9] | [1] | [2] | [3] | [10] | [7]

Cn1cc[nH]c1=S
inactive: [9] | [1] | [2] | [3] | [8]

OCCOCCOCCO
not listed: [6] | [8] | [9]
inactive: all other assays above

O=C(O)[C@H](O)[C@@H](O)C(=O)O
inactive: [9] | [1] | [2] | [6] | [10] | [8]

O=C(O)c1cccc(C(=O)O)c1
inactive: [9] | [1] | [2] | [7] | [8]

C[C@@H](Oc1ccc(CNC(=O)c2cccnc2Oc2ccc3c(c2)OCO3)c(F)c1)C(=O)O
not listed: [7] | [9]
inactive: all other assays above

OC(O)(C(F)C(O)(O)C(F)(F)F)C(F)(F)F
inactive: [2] | [3] | [4] | [5] | [6] | [8]
active: [1] 51.9 µM and 25.8 µM | [5] 194 µM | [10] 61.9 µM and 33 µM

CCCC(CCC)C(=O)O
not listed: [4] | [6] | [10]
inactive: all other assays above

O=S(=O)(O)CCC(F)(F)C(F)(F)C(F)(F)C(F)(F)C(F)(F)C(F)(F)F
not listed: [9] | [10]
inactive: all other assays above

FC(F)(F)C(F)(F)C(F)(F)C(F)(F)C(F)(F)C(F)(F)I
active: [5] 13.7 µM and 17 µM
not listed: [9]
inactive: all other assays above

CCCCOC(=O)c1ccccc1
inactive: [9] | [1] | [2] | [3] | [10]

NC(=O)N1c2ccccc2C=Cc2ccccc21
inactive: [9] | [1] | [2] | [5] | [10] | [8]

FC(F)=C(F)C(F)(F)C(F)(F)C(F)(F)C(F)(F)C(F)(F)C(F)(F)F
inactive: [1] | [2] | [3] | [4] | [5] | [6] | [10] | [7] | [8]
active: [5] 12.9 µM

OC(Cn1cncn1)(Cn1cncn1)c1ccc(F)cc1F
inactive: [1] | [2] | [3] | [5] | [7]

NC(N)=O
inactive: [1] | [2] | [7] | [8]

OC[C@H]1O[C@@](CO)(O[C@H]2O[C@H](CO)[C@@H](O)[C@H](O)[C@H]2O)[C@@H](O)[C@@H]1O
inactive: [1] | [2] | [10]

CC(=O)c1ccccc1
not listed: [3] | [6] | [9]
inactive: all other assays above

COc1cc(C(C)C)c2c(c1)S(=O)(=O)N(COc1cc(=O)n3cccc(OCCN4CCCCC4)c3n1)C2=O
active: [3] 5.67 µM | [4] 2.75 µM | [5] 2.75 µM | [10] 6.56 µM
inactive: [1] | [2] | [7]

CCCOc1ccc(S(=O)(=O)N2CCN(CC)CC2)cc1-c1nc2c(CC)n(Cc3ccccn3)nc2c(=O)[nH]1
inactive: [1] | [2] | [5]
active: [3] 2.51 µM

CCCCCCCC1CCC(=O)O1 (centres undefined)
inactive: [1] | [2] | [4] | [5] | [7]

C[C@]12C=CC(=O)C=C1CC[C@H]1[C@@H]3C[C@@H](O)[C@](O)(C(=O)CO)[C@@]3(C)C[C@H](O)[C@@]12F
inactive: [1] | [2] | [3] | [10]
active: [5] 37.2 µM

CCCCCCOC(=O)CC(CC(=O)OCCCCCC)(OC(=O)CCC)C(=O)OCCCCCC
inactive: [1] | [2] | [3] | [6] | [8]

c1ccc2c(c1)-c1cccc3c1c-2cc1ccccc13
not listed: [6] | [9]
inactive: all other assays above

c1ccc2ncccc2c1
inactive: [1] | [2] | [5]

OCCNCCO
inactive: [1] | [2] | [3] | [6] | [8]

c1ccc2cc3ccccc3cc2c1
not listed: [4] | [8] | [9]
inactive: all other assays above

O=S1(=O)CCCO1
inactive: [1] | [2] | [3] | [10] | [8]

CCn1nc(C)c2c1C(=O)NCC(c1ccc(O)cc1)=N2
not listed: [6] | [7] | [9]
inactive: all other assays above

CCCCN1C(=O)[C@@H]([C@H](O)C2CCCCC2)NC(=O)C12CCN(Cc1ccc(Oc3ccc(C(=O)O)cc3)cc1)CC2
active: [1] 21.9 µM
inactive: [2] | [5] | [8]

Nc1ccn([C@@H]2O[C@H](CO)[C@@H](O)[C@@H]2O)c(=O)n1
active: [5] 40 µM
not listed: [4] | [6] | [9]
inactive: all other assays above

Cc1ccc(S(=O)(=O)NC(=O)NN2CCCCCC2)cc1
inactive: [1] | [2] | [3] | [5] | [10] | [8]

C=CN1CCCC1=O
inactive: [1] | [2] | [4] | [5] | [10]

CC[C@H](C)C(=O)O[C@H]1C[C@H](O)C=C2C=C[C@H](C)[C@H](CC[C@@H](O)C[C@@H](O)CC(=O)O)[C@H]21
inactive: [1] | [2] | [3] | [8]

c1ccc(C(O[C@@H]2CCCN(CCc3ccc4c(c3)OCO4)C2)c2ccccc2)cc1
active: [5] 1.76 µM
inactive: [1] | [2]

CCCCCCCCCC
inactive: [1] | [2] | [3] | [5] | [7]

CCc1cccc(CC)c1N
inactive: [1] | [2] | [4] | [5] | [10] | [8]

CCCCCCCCCCCCCCO
inactive: [2] | [3] | [5] | [10] | [7]
active: [1] 100 µM

COc1cc2c(c(OC)c1OC)-c1ccc(OC)c(=O)cc1[C@@H](NC(C)=O)CC2
inactive: [1] | [2] | [3] | [10]

COCc1nnc(-c2ccc[n+]([O-])c2)n1-c1c(Cl)c(Cl)cc2[nH]c(=O)c(=O)[nH]c12
inactive: [1] | [2] | [3] | [5] | [10] | [8]

NC(=O)NN=Cc1ccc([N+](=O)[O-])o1
inactive: [1] | [2] | [3] | [10]

CCCCCCCC/C=C\CCCCCCCC(=O)OC[C@@H](O)[C@H]1OC[C@H](O)[C@H]1O
not listed: [4] | [6] | [9]
inactive: all other assays above
